Source: PubChem BioAssay (National Center for Advancing Translational Sciences (NCATS))
Shiga toxin inh – Shiga toxin inhibition. inhibition, % at 38.7 µM. Vero cells, Shiga toxin protein synthesis inhibition reporter. hit rate 9.2% among 290,000; in the data active = inhibition mostly above about 28%, no sharp cut-off; inactive = mostly below about 43%; also: 0% is about no effect
NS1 inh – influenza NS1 inhibition | Potency, µM (top dose mostly 46.1 µM), for the others: at the top dose activity, positive = more growth | AID 2326 | hit rate 0.4% among 270,000; calls by dose curve; also: potency is read from the fitted curve at half-maximal effect; actives are rising curves; nearly all actives have a fitted effect of over 50% in size
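Compounds were scored for reversing the slow growth caused by influenza A NS1 in S. cerevisiae, measured by optical density at 600 nm. Assay medium contained 2% galactose at pH 6.0; NS1-free yeast of the same strain were the positive control.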
Pf growth 48h – inhibits P. falciparum growth in the first generation, 48 h; P. falciparum luciferase growth in erythrocytes, 48 h; Potency, µM (top dose mostly 28.7 µM), for the others: at the highest dose activity change, negative = inhibition, hits mostly inhibitors; hit rate 5.9% among 310,000; AID 504832; also: potency is read from the fitted curve at half-maximal effect; % is scaled to controls: 0 for no effect and ±100 for the full control effect
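Parasite viability was followed by luminescence of a genomically integrated firefly luciferase. Cultures held 0.1% parasitemia at 2% hematocrit (final), incubated under 5% CO2 at 37 C.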
Cycloheximide cs – counter-screen hit for Shiga toxin inhibitors, cycloheximide; cell reporter, cycloheximide protein synthesis inhibition counterscreen; max response, %; hit rate 12% among 300,000; in the data active = max response mostly above about 13%, no sharp cut-off; inactive = mostly below about 14%; also: read at 38.3 µM for the half of the compounds with a filed dose; 0% is about no effect
Pf growth 96h – P. falciparum growth inhibition at 96 hours; Potency, µM (highest dose often 28.7 µM), for the others: top-dose activity change, negative = inhibition, usual class: inhibitors; AID 504834; P. falciparum luciferase reporter growth, 96 h; hit rate 6.9% among 320,000; also: potency is read from the fitted curve at half-maximal effect; % is scaled to controls: 0 for no effect and ±100 for the full control effect
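Two-generation exposure (96 h) targets delayed-death phenotype. Reporter parasites carrying integrated firefly luciferase, in red cells at 2% hematocrit and 0.05% parasitemia final, kept at 37 C, 5% CO2; luminescence loss indicates inhibition.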
Numbers without * were called inactive; ? = inconclusive; . = not tested or not shown; [ ] = dose if it differs, or a comment. Most compounds without a hit are left out; they make up all but 21% or so of the library. Unless noted, calls follow the shape of the dose curve; as a rule, active = well fitted inhibition curve with a large enough effect; inconclusive = small, poorly fitted or top-dose-only effect, or another doubt; inactive = no such curve, though single readings can be large or run the other way.

SMILES	Shiga toxin inh	NS1 inh	Pf growth 48h	Cycloheximide cs	Pf growth 96h
O=C(Nc1ccc2nccnc2c1)Nc1ccccc1Cl	61.8*	6.0%	8.28µM*	31.7*	?
Cc1cc(C(=O)N/N=C/c2cccnc2)c2ccccc2n1	-7.1	-0.4%	2.3%	-5.5	-25.4%
COc1ccc(N2CC(C(=O)N3CCN(c4ccccc4OC)CC3)CC2=O)cc1 (centres undefined)	-6.3	-0.1%	13.1%	-9.0	-11.9%
COc1ccccc1NC(CC(=O)c1ccccc1)C(=O)OCC(=O)c1ccc(C)cc1 (centres undefined)	73.0*	-5.8%	242.3%	32.6*	?
CC(C)(C)c1ccc(C(=O)CC(=O)c2cc(Cl)ccc2O)cc1	52.7	-6.0%	4.65µM*	11.9	.
CCCc1nnc(NC(=O)CCC(=O)N2CCN(Cc3ccc(Cl)cc3)CC2)s1	-5.8	6.0%	-24.1%	-7.4	11.7µM*
Cc1nc2ccccn2c1C(=O)NNC(=S)Nc1ccccc1	-0.9	1.9%	?	6.6	-5.8%
O=C(CN1CCN(S(=O)(=O)c2ccc(Br)cc2)CC1)N/N=C/c1ccncc1	-6.9	6.1%	-6.7%	13.1	?
O=C(NC12CC3CC(CC(C3)C1)C2)OCCNC1CCCCC1	-11.2	-0.3%	?	0.5	10.4µM*
Cc1ccc2c(c1)c1nc3ccccc3nc1n2CCN1CCOCC1	6.2	8.5%	18.4%	10.9*	.
Cc1cc(Cl)cc(Cl)c1OCCN1CCCC1	-10.7	-5.5%	15.6%	-2.3	7.0%
CC(C)C(C(=O)NC1CCCC1)N(CC1CCCO1)C(=O)CNS(=O)(=O)c1ccc(F)cc1 (centres undefined)	-3.4	1.4%	?	-6.9	?
CCCn1ncc(CN2CCC(CO)(Cc3ccc(OC)cc3)CC2)c1C	6.6	-0.8%	-3.0%	8.6	0.37µM*
CCOC(=O)N1CCC(NC(=O)CC2C(=O)NCCN2Cc2ccccc2)CC1 (centres undefined)	-7.2	-10.9%	16.6%	8.9	9.28µM*
Cc1ccc(NC2=C(Cl)C(=O)c3ccccc3C2=O)cc1	70.2*	10.7%	78.7%	24.8*	216.3%
Cc1noc(C)c1COC(=O)C1CCN(S(=O)(=O)c2c(Cl)cccc2Cl)CC1	.	.	?	.	-9.3%
CCCCCCc1nc(C(N)=O)c2[nH]c(=O)n(-c3ccccc3F)c2n1	-3.1	12.1%	1.8%	8.3	-1.0%
O=C(c1ccc(Cl)c(S(=O)(=O)N2CCCCC2)c1)N1CCN(Cc2ccccc2)CC1	-16.0	16.6%	18.5%	-4.4	?
Cc1cc(C)cc(NC2=C(N)C(=O)c3ccccc3C2=O)c1	121.5*	-0.8%	?	42.6*	-7.2%
CC1(C)CN=C(Nc2nc3ccccc3s2)S1	77.1*	-28.6%	182.0%	38.0*	-27.6%
O=C(NC(=S)Nc1cc(S(=O)(=O)N2CCOCC2)ccc1N1CCOCC1)C1CCCC1	-21.5	.	-29.2%	-5.4	?
COc1ccc(-c2cc(-c3ccccc3)nc(-c3ccc4c(c3)NC(=O)CO4)c2)cc1	25.2	0.0%	?	8.9	.
Cc1ccc(-c2cc(-c3ccccc3)nc(N(C)N)n2)cc1	-7.2	4.7%	?	-3.7	5.5%
O=C1c2ccccc2C(=O)N1CCCn1c(=O)oc2ccccc21	-4.2	?	0.9%	6.7	2.5%[5.75 µM]
CCCCOC(=O)c1ccc(NC(C)=O)cc1	51.9*	-15.9%	49.5%	13.4	?
SMILES	Shiga toxin inh	NS1 inh	Pf growth 48h	Cycloheximide cs	Pf growth 96h
COc1ccc(CC2(CO)CCN(S(=O)(=O)c3cccc4cccnc34)CC2)cc1	2.6	0.8%	-20.7%	1.0	11.7µM*
Cc1ccc(N=N/C(=C\O)C(=O)c2ccc(Cl)cc2)cc1	105.9*	.	?	36.0*	85.0%
COc1ccc(CCNC(=O)CCCn2ncn3c(cc4occc43)c2=O)c(OC)c1	-3.4	10.9%	-27.6%	-4.0	?
COc1cc2cc(CN(Cc3cccnc3)C(=O)NCc3ccccc3)c(=O)[nH]c2cc1OC	31.2	-8.6%	9.28µM*	-2.7	?
Nc1ccccc1C(=O)OCCc1ccccc1	.	.	165.0%	.	301.3%
O=C(N/C(=C/c1ccco1)C(=O)N1CCOCC1)c1ccccc1Br	-30.7	7.9%	-1.8%	3.2	15.8%
C/C1=C\CCC2C(/C=C(\C)CC1)OC(=O)C2CN1CCCCC1 (centres undefined)	-1.5	-6.2%	?	8.2	?
Cc1ccc(N2CN=c3s/c(=C\c4cccnc4)c(=O)n3C2)cc1	27.5	-5.3%	?	19.7*	39.7%
CCn1cc(C(=O)O)c(=O)c2cc(F)c(N3CCN(C(=O)Nc4ccccc4)CC3)cc21	-7.0	-36.6%	0.465µM*	-1.8	4.7%
Cc1cc2nc3c(=O)[nH]c(=S)[nH]c3nc2cc1NC(=O)C(F)(F)F	3.3	10.0%	.	14.6	6.1%
NCCNc1ncnc2ccc(Cl)cc12	.	-2.8%	.	.	.
Cc1ccc(S(=O)(=O)Nc2ccc(S(=O)(=O)Nc3nccs3)cc2)c([N+](=O)[O-])c1	-3.3	-17.0%	3.5%	-0.8	2.94µM*
c1ccc(CN2CCOCCOCCOCCOCC2)cc1	31.3	-1.7%	-3.4%	-1.1	-24.8%
COc1cc(CNc2ccc3[nH]c(=O)[nH]c3c2)ccc1OCc1ccc(Cl)cc1	45.1*	-1.5%	1.8%	29.4*	9.6%
Cc1cc(=O)oc2cc3c(cc12)CCCN3	26.9	-2.8%	58.9%	18.7*	56.1%
COc1ccc(Cl)cc1-c1nc(-c2ccc(Br)o2)no1	-4.3	-11.3%	.	0.7	28.6%
COc1ccc(OCC(=O)N/N=C(\C)c2cccs2)cc1	-5.1	2.9%	-0.4%	-0.8	19.8%
c1ccc(COc2ccccc2CNC2CCCC2)cc1	11.3	2.6%	?	-4.9	5.22µM*
CCCCOc1cccc(OCC(=O)Nc2nc3ccccc3[nH]2)c1	13.8	-11.4%	2.4%	-1.4	22.4%
CN(C)CCOC(=O)NC12CC3CC(CC(C3)C1)C2	-6.7	1.8%	-0.1%	-2.0	-1.8%
Cc1nc2ccccc2c(=O)n1NC(=O)c1ccccc1Cl	-6.1	-9.4%	7.4%	1.3	-25.8%
Clc1ccc2c(N/N=C/c3cccnc3)ccnc2c1	24.5	.	0.657µM*	16.6*	0.828µM*
CCC1C(=O)CC(c2ccc([N+](=O)[O-])cc2)NC1c1ccc([N+](=O)[O-])cc1 (centres undefined)	-15.1	-1.9%	13.1µM*	1.1	25.6%
CC1N(C)c2cc(NC(=O)c3ccco3)ccc2C1(C)C (centres undefined)	74.2*	-84.6%	-70.6%	44.3*	15.6%
CCOc1ccccc1OCC(=O)Nc1cc(S(=O)(=O)N2CCCCC2)ccc1N1CCN(CC)CC1	.	.	10.4µM*	.	3.29µM*
COc1ccc(N2C(=O)CSC2c2ccccc2[N+](=O)[O-])cc1 (centres undefined)	-4.0	-7.4%	-9.5%	-5.2	?
